Experimental data as given in PubChem BioAssay (NCATS).
Results filed as inconclusive are left out. The source made the active and inactive calls. The call rests on the fitted dose curve; in most records, active means well fitted curve in the direction sought with a large enough effect; inconclusive means small, poorly fitted or top-dose-only effect, or another doubt; inactive means no such curve, though single readings can be large or run the other way.

Tests used:
[1] = target: T1, Hexokinase-4 (Homo sapiens) + Glucokinase regulatory protein (Homo sapiens) (UniProt P35557+Q14397); assay: qHTS assay for inhibitors of recombinant human GCK-GKRP interaction: Diaphorase-coupled assay (AID 743205)
Method in brief: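 Inhibitors of the GCK–GKRP complex relieve GKRP suppression of GCK, detected through a G6PDH–diaphorase cascade reducing resazurin. Human GST-GCK and FLAG-GKRP are used at 10 nM with 5 mM glucose and 0.4 mM ATP.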

[2] = target: T1, Hexokinase-4 (Homo sapiens) + Glucokinase regulatory protein (Homo sapiens); assay: qHTS assay for inhibitors of recombinant human GCK-GKRP interaction: ADP-Glo assay (AID 743206);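 further: plate controls were DMSO plus enzyme for no effect and no enzyme for full effect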
Method in brief: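 Pin-transferred compounds meet a 15 nM GST-GCK/15 nM FLAG-GKRP/2 uM S6P mix (dispense concentrations). ATP is then added to 0.4 mM final with 5 mM glucose, and the reaction runs 60 min at room temperature. ADP is quantified luminescently.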

[3] = target: T1, Hexokinase-4 (Homo sapiens) + Glucokinase regulatory protein (Homo sapiens); assay: qHTS assay for inhibitors of recombinant human GCK-GKRP interaction: HTRF assay (AID 743207);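 further: 0% = DMSO with GCK present and -100% = DMSO wells lacking GCK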
Method in brief: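 Steps: dispense GCK–GKRP complex (5 nM each, GST- and FLAG-tagged) with 2 uM S6P; pin in compounds; add XL665/Eu-cryptate-labelled antibodies; incubate 60 min at room temperature; read time-resolved FRET at 665 and 615 nm.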

[4] = qHTS Assay for Identifying Gametocytocidal Compounds (AID 743244);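 further: on the % scale 0 is the no-effect control and ±100 the full control effect; actives lower the fluorescent signal which means gametocytes are killed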; details: P. falciparum 3D7 stage III-V gametocytes, alamarBlue, 72 h; max response: stronger effect = lower value
Method in brief: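 3D7 gametocytes, stages III–V, 20,000/well; cpd 72 h, 37 °C/5% CO2; + alamarBlue 24 h; fluor. Ex 525/Em 598.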

T1 sequence (P35557 whole entry, looked up): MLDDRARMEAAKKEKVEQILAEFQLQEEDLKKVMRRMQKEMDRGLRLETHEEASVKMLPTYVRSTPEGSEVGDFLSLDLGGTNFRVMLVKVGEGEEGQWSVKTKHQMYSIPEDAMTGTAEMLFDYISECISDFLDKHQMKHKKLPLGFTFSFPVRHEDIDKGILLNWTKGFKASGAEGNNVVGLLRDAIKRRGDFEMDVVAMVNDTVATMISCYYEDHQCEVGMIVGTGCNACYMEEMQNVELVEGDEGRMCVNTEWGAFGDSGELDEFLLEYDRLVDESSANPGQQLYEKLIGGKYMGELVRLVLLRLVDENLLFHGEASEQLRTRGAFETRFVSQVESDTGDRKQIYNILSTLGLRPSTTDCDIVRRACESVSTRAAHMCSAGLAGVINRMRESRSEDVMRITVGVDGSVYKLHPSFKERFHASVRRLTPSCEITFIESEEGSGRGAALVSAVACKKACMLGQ
T1 sequence (Q14397 whole entry, looked up): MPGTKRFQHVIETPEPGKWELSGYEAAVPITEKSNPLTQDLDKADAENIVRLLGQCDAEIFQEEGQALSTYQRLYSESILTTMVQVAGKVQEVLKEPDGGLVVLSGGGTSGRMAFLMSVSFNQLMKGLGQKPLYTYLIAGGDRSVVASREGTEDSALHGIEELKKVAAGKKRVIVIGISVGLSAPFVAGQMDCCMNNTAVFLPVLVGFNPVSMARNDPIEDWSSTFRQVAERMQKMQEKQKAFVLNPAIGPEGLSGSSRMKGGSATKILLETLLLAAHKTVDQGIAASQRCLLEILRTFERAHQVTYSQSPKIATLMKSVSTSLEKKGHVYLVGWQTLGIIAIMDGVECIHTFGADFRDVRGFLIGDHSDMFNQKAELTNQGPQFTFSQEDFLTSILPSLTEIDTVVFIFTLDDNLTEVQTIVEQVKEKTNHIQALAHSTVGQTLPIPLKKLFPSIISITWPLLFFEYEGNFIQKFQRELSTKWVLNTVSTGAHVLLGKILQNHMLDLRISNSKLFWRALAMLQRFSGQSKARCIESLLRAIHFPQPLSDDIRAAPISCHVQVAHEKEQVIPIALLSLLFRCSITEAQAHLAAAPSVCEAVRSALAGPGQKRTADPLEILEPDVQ

Cn1cc(C(=O)OCC2CCN(CCNS(C)(=O)=O)CC2)c2ccccc21
inactive: Potency [1] | Potency [2] | Potency [3] | max response [4] 28.9%

NC(=O)CC[C@H](N)C(=O)O
inactive: Potency [1] | Potency [2] | Potency [3] | max response [4] -4.4%

CC(=O)O[C@H]1CC2(C)[C@@H](C[C@@H](O)[C@H]3[C@@]4(C)CC[C@@H](O)[C@@H](C)[C@@H]4CC[C@@]32C)C1=C(CCC=C(C)C)C(=O)O (some centres not stated)
inactive: Potency [1] | Potency [2] | Potency [3] | max response [4] 12.4%

N[C@H]1CONC1=O
inactive: Potency [1] | Potency [2] | Potency [3] | max response [4] 7.19%

COc1ccccc1N1CCN(CCCNc2c(C)c(=O)n(C)c(=O)n2C)CC1
inactive: Potency [1] | Potency [2] | Potency [3] | max response [4] -1.96%

CCCCCCN(CCCCCC)C(=O)Cc1c(-c2ccc(F)cc2)[nH]c2ccccc12
inactive: Potency [1] | Potency [2] | Potency [3] | max response [4] 19.7%

O=c1cc(-c2ccccc2F)[nH]c2cc3c(cc12)OCO3
inactive: Potency [1] | Potency [2] | Potency [3] | max response [4] 15.8%

O=C(O)Cc1c[nH]c2ccc(O)cc12
inactive: Potency [1] | Potency [2] | Potency [3] | max response [4] -2.34%

NCCCCN=C(N)N
inactive: Potency [1] | Potency [2] | Potency [3] | max response [4] 3.59%

CCCCCCC(=O)OC1CC(C)(C)NC(C)(C)C1
inactive: Potency [1] | Potency [2] | Potency [3] | max response [4] -4.67%

NCC(O)C1CCCCCCC1 (configuration not stated)
inactive: Potency [1] | Potency [2] | Potency [3] | max response [4] 18.9%

O=C(O)C1CCCNC1 (configuration not stated)
inactive: Potency [1] | Potency [2] | Potency [3] | max response [4] 20.9%

COc1cccc(OC)c1OCCNCC1CSc2ccccc2O1 (configuration not stated)
inactive: Potency [1] | Potency [2] | Potency [3] | max response [4] 8.7%

CCCCS(=N)(=O)CC[C@H](N)C(=O)O (some centres not stated)
inactive: Potency [1] | Potency [2] | Potency [3] | max response [4] 6.27%

CN1C2CCC1CC(OC(c1ccccc1)c1ccccc1)C2 (configuration not stated)
inactive: Potency [1] | Potency [2] | Potency [3] | max response [4] 31%

CC(C)C[C@H](NC(=O)C1OC1C(=O)O)C(=O)NCCCCN=C(N)N (some centres not stated)
inactive: Potency [1] | Potency [2] | Potency [3] | max response [4] -4.29%

CCCCCC(O)CCCC(=O)O (configuration not stated)
inactive: Potency [1] | Potency [2] | Potency [3] | max response [4] -4.98%

C=C(C)C1CC=C(C(=O)O)CC1 (configuration not stated)
inactive: Potency [1] | Potency [2] | Potency [3] | max response [4] 19.6%

N[C@H](C(=O)O)[C@H]1C[C@@H]1C(=O)O
inactive: Potency [1] | Potency [2] | Potency [3] | max response [4] 18.4%

OCC1NCC(O)C(O)C1O (configuration not stated)
inactive: Potency [1] | Potency [2] | Potency [3] | max response [4] 29.9%

O=C(O)CCC/C=C\C[C@@H]1[C@@H](/C=C/[C@H](O)C2Cc3ccccc3C2)[C@@H](F)C[C@@H]1O
inactive: Potency [1] | Potency [2] | Potency [3] | max response [4] -7.09%

Brc1c(Br)c(Br)c2[nH]cnc2c1Br
inactive: Potency [1] | Potency [2] | Potency [3] | max response [4] 7.09%

O=C(O)c1ccccc1Nc1cccc(OCc2ccc3ccccc3n2)c1
inactive: Potency [1] | Potency [2] | Potency [3] | max response [4] 1.28%

COc1ccccc1N1CCN(CCN(C(=O)c2ccc(F)cc2)c2ccccn2)CC1
inactive: Potency [1] | Potency [2] | Potency [3] | max response [4] 23.7%

C=CC[C@H](N)C(=O)O
inactive: Potency [1] | Potency [2] | Potency [3] | max response [4] 18.7%

COc1ccc(CCN(C)CCc2ccc(OC)c(OC)c2)cc1OC
inactive: Potency [1] | Potency [2] | Potency [3] | max response [4] 12.4%

Nc1nc2c(cnn2CCc2ccccc2)c2nc(-c3ccco3)nn12
inactive: Potency [1] | Potency [2] | Potency [3] | max response [4] -5.77%

CC(=O)N[C@@H](Cc1c[nH]c2ccccc12)C(=O)OCc1cc(C(F)(F)F)cc(C(F)(F)F)c1
inactive: Potency [1] | Potency [2] | Potency [3] | max response [4] 12%

N#Cc1cc2nc(O)c(O)nc2cc1[N+](=O)[O-]
inactive: Potency [1] | Potency [2] | Potency [3] | max response [4] 15.6%

O=C(O)C1=CCCN(CCON=C(c2ccccc2)c2ccccc2)C1
inactive: Potency [1] | Potency [2] | Potency [3] | max response [4] -12.8%

Cn1cc(C(F)(F)F)nc1-c1ccc(OCC(O)CNCCOc2ccc(O)c(C(N)=O)c2)cc1 (configuration not stated)
inactive: Potency [1] | Potency [2] | Potency [3] | max response [4] 26.1%

Cc1cccc(C(=O)NCN2CCN(c3ccccc3C#N)CC2)c1
inactive: Potency [1] | Potency [2] | Potency [3] | max response [4] 20.6%

NCCC1CCCC(CCN)N1 (configuration not stated)
inactive: Potency [1] | Potency [2] | Potency [3] | max response [4] 30.6%
